Assay results reported in PubChem BioAssay (NCI).
Compounds without any hit were thinned out: in the full panel of roughly 79,000, 15% have a hit. Cut-off read from the data, not from the text of the source: active = growth inhibition above about 70%; inactive = the rest.

How the values were obtained:
[1] = NCI Yeast Anticancer Drug Screen. Data for the rad50 strain (AID 155);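 note: 0% = growth of vehicle-only cultures of the same strain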; conditions: S. cerevisiae rad50 strain growth inhibition; at 50.0 µM; stronger effect = higher value
Outline: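 DNA repair mutant yeast, compound exposure, growth read-out; inhibition is taken relative to vehicle.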

[2] = NCI Yeast Anticancer Drug Screen. Data for the mec2-1 strain (AID 157); conditions: S. cerevisiae mec2-1 strain, at 50.0 µM, stronger effect = higher value
Outline: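 Using mec2-1 yeast: add compound, measure growth, express inhibition versus vehicle-treated cultures.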

[3] = NCI Yeast Anticancer Drug Screen. Data for the sgs1 mgt1 strain (AID 161);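 note: 0% = growth of cultures given vehicle only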; conditions: S. cerevisiae sgs1 mgt1 strain, at 50.0 µM, stronger effect = higher value
Outline: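 Yeast cells carrying a defined DNA-repair defect were exposed to test compounds. Growth inhibition was measured relative to vehicle-treated controls.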

[4] = NCI Yeast Anticancer Drug Screen. Data for the cln2 rad14 strain (AID 165);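 note: 0% = growth equal to vehicle treated cultures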; conditions: S. cerevisiae cln2 rad14 strain, at 50.0 µM, stronger effect = higher value
Outline: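 Yeast strain cln2 rad14, bearing defects in cell cycle control and DNA repair, serves as the test system; values reflect growth inhibition compared with vehicle.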

[5] = NCI Yeast Anticancer Drug Screen. Data for the bub3 strain (AID 167); conditions: S. cerevisiae bub3 mutant strain, at 50.0 µM, stronger effect = higher value
Outline: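 In this screen, a yeast mutant lacking normal mitotic checkpoint function is challenged with compound. Relative growth versus vehicle gives the inhibition value.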

[6] = NCI Yeast Anticancer Drug Screen. Data for the mlh1 rad18 strain (AID 175); conditions: S. cerevisiae mlh1 rad18 strain growth inhibition; at 50.0 µM; stronger effect = higher value
Outline: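 Steps: expose repair-defective yeast to compound; measure growth; express inhibition against vehicle-treated controls.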

Measured: growth inhibition

Nc1nc2c(ncn2C2C=CC(CO)C2)c(=O)[nH]1 (stereo not drawn)
inactive: [1] 7.6% | [2] 12.5% | [3] 3.9% | [4] 10.4% | [5] -2.1% | [6] 4.25%

CC(C)(C)N1CC(C(O)c2ccccc2)C1c1ccccc1 (stereo not drawn)
inactive: [1] -8.05% | [2] 0.25% | [3] -17.2% | [4] -13.6% | [5] -11.4% | [6] -2.5%

Cc1ccc(Nc2ncnc3c2cnn3-c2ccccc2)cc1
inactive: [1] 9.7% | [2] 12.2% | [3] 43.5% | [4] -24.1% | [5] -2.35% | [6] 8.05%
